Compound activity: PubChem BioAssay, National Center for Advancing Translational Sciences (NCATS)
Most compounds without a hit are left out; they make up all but 16% or so of the library.
TDP1 block: qHTS Assay for Inhibitors of Tyrosyl-DNA Phosphodiesterase (TDP1); Tyrosyl-DNA phosphodiesterase 1 (Homo sapiens), Q9NUW8; recombinant TDP1, AlphaScreen DNA substrate cleavage; Potency, µM (top dose mostly 130 µM), inactives show top-dose activity change, negative = inhibition, hits mostly inhibitors; actives 0.28% (n = 350,000); further: potency means the concentration at half of the fitted maximal effect; on the % scale 0 is the no-effect control and ±100 the full control effect; nearly all actives have a fitted effect of over 40% in size
Target sequence (Q9NUW8 whole entry, looked up): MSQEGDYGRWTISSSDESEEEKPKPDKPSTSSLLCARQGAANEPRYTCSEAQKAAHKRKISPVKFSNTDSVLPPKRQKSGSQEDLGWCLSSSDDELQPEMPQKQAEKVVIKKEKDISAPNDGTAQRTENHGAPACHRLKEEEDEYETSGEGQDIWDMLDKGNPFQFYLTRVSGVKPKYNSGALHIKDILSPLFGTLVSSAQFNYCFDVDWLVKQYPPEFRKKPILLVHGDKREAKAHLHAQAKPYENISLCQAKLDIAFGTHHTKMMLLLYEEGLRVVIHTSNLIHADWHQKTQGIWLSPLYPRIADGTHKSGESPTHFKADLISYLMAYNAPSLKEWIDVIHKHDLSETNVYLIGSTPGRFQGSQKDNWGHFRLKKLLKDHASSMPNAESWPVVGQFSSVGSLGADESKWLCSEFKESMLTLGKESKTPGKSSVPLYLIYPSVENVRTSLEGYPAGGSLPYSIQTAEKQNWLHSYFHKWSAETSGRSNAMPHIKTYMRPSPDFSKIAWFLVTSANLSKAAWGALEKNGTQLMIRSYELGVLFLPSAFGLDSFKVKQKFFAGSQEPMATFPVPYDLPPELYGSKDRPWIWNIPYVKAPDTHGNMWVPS
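AlphaScreen read-out: signal falls as enzyme removes the 3' tyrosine-FITC from a 5'-biotinylated DNA oligo (15 nM, 5 min, RT). Enzyme was E. coli-made recombinant Tdp1 at 1 nM, exposed to compound for 15 min beforehand; beads 10 ug/ml, 10 min.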
DT40 TDP1 CPT: qHTS for Inhibitors of human tyrosyl-DNA phosphodiesterase 1 (TDP1): qHTS in cells in presence of CPT. AID 686979, 2013. chicken DT40 Tdp1-/-;hTDP1 cells + 20 nM CPT, ATP luminescence, 48 h. actives 12% (n = 420,000). Potency, µM (titrated, usually from 46.2 µM), for inactives: top-dose activity change, negative = growth inhibition, actives largely listed as inhibitors; further: potency means the concentration at half of the fitted maximal effect; on the % scale 0 is the no-effect control and ±100 the full control effect; nearly all actives have a fitted effect of over 55% in size
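Chicken DT40 Tdp1-/- cells complemented with human TDP1, 400 cells/well, exposed to compounds plus 20 nM camptothecin for at least 48 h at 37 C; viability read as ATP content by CellTiter-Glo luminescence.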
miR-21 reporter: qHTS Assay for Modulators of miRNAs and/orActivators of miR-21 | HeLa miR-21 FLuc reporter, luciferase, 48 h | Potency, µM (titrated, usually from 38.3 µM), for inactives: at the top dose activity change, positive = activation, hits mostly activators | 340,000 tested, under 10 active;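 further: % of control where 0% means no effect; miR-21 action dims this reporter so a rising signal means less miR-21 action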
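HeLa cells stably expressing CMV-driven firefly luciferase with a downstream miR-21 binding sequence, endogenously expressing miR-21, were treated with titrations (up to about 40uM final) for 48 hours at 37 degree Celsius. Luciferase luminescence was read after lysis.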
uPA surface inh: qHTS for Inhibitors of Cell Surface uPA Generation | cell surface uPA generation assay, qHTS | Potency, µM (titrated, usually from 38.3 µM), without a hit: at the highest dose activity change, negative = inhibition, most hits filed as inhibitors | actives 0.31% (n = 330,000) | AID 540303, 2011; active means well fitted inhibition curve with a large enough effect; inconclusive means small, poorly fitted or top-dose-only effect; inactive means no such curve, though single readings can be large or run the other way; tested in mouse RAW 264.7 cells; further: potency means the concentration at half of the fitted maximal effect; on the % scale 0 is the no-effect control and ±100 the full control effect; nearly all actives have a fitted effect of over 55% in size
TDP1 cell noCPT: qHTS for Inhibitors of human tyrosyl-DNA phosphodiesterase 1 (TDP1): qHTS in cells in absence of CPT; DT40 Tdp1-/- hTDP1 cells, no CPT, ATP luminescence, 48 h; Potency, µM (top dose mostly 46.2 µM), inactives show at the top dose activity change, negative = growth inhibition, actives largely listed as inhibitors; actives 15% (n = 420,000); AID 686978, 2013; further: potency means the concentration at half of the fitted maximal effect; on the % scale 0 is the no-effect control and ±100 the full control effect; nearly all actives have a fitted effect of over 55% in size
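Camptothecin absent (DMSO only). Human TDP1-complemented DT40 knockout cells, 400 cells/well, 37 °C for minimum 48 hr; ATP measured via CellTiter-Glo, 30 min dark incubation, luminescence.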
Numbers without * were called inactive; ? = inconclusive; nt = not tested or not shown; [ ] = another dose, or the depositor's remark. Unless noted, the call rests on the fitted dose curve; in most records, active means well fitted curve in the direction sought with a large enough effect; inconclusive means small, poorly fitted or top-dose-only effect, or another doubt; inactive means no such curve, though single readings can be large; an effect the other way counts as inactive or inconclusive.

SMILES	TDP1 block	DT40 TDP1 CPT	miR-21 reporter	uPA surface inh	TDP1 cell noCPT
CCNC(=O)C1(C)CCN(C(=O)c2cccc3ccccc23)C1 (configuration not stated)	nt	2%	nt	nt	3%
O=C(CSc1ncc(C(=O)O)n1-c1ccc(F)cc1)NCc1ccc2c(c1)OCO2	-2%	18%	0%	4%	0%
Cc1nc(-c2ccc(C(=O)Nc3ccccc3F)cc2)cs1	3%	-18%	21%	-13%	?
COc1cccc(CNC(=O)CCNC(=O)N2CCn3c2nc2ccccc23)c1	2%	-13%	-3%	-6%	16%
COCc1cc(C)nc2sc3c(c12)NC(c1ccc(O)cc1)N(c1ccc(C)cc1)C3=O (configuration not stated)	-2%	18µM*	0%	nt	18µM*
O=c1cc(CSc2nc(NCc3ccccc3)c3ccccc3n2)nc2ccc(Cl)cn12	5%	16µM*	-3%	23%	12µM*
O=C(OC1CC2CC1[C@H]1CCCCN1C2=O)N1CCC(c2ccccc2)CC1 (some centres not stated)	nt	?	nt	nt	16µM*
CSCCC(NC(=O)C1CCCC1)c1nnc2ccccn12 (configuration not stated)	4%	2%	-1%	-6%	-2%
Cc1oc(-c2ccc(Cl)cc2)nc1CS(=O)CC(=O)NCCCN(C)C1CCCCC1 (configuration not stated)	5%	?	-3%	3%	-23%
CC(=O)c1cn(N2CCCCC2)c(=O)[nH]c1=O	nt	6%	0%	2%	-2%
CCCN1CCN(C(=S)Nc2ccc3nc(N4CCN(CC)CC4)cc(C)c3c2)CC1	-2%	?	-1%	1%	?
O=C(O)c1ccc(NC2=C(Cl)C(=O)c3ccccc3C2=O)cc1	-7%	15µM*	-23%	-13%	13µM*
CCOC(=O)C1CCN(C(=O)c2ccc3c(=O)n4nc(Nc5ccccc5OC)sc4nc3c2)CC1	nt	26µM*	nt	nt	21µM*
COC(=O)C12CCC(C)(c3nc4ccccc4nc31)C2(C)C (configuration not stated)	0%	1%	-9%	3%	?
COc1ccc(C2=NN(C(=O)CSc3nc4ccccc4s3)C(c3ccc(F)cc3)C2)cc1 (configuration not stated)	3%	21µM*	1%	-6%	?
CCOc1ccc(Nc2nc(Nc3ccc(OCC)cc3)nc(N3CCOCC3)n2)cc1	nt	-15%	-9%	nt	-7%
COc1ccc(OC)c(CNc2ncnc3onc(C)c23)c1	4%	?	2%	nt	?
CCN1C(=O)/C(=C2/Sc3ccccc3N2CC)S/C1=N\c1ncn[nH]1	0%	?	-19%	9%	23µM*
Cc1ccc(OCCOc2ccc(Cl)cc2Cl)c([N+](=O)[O-])n1	5%	?	-45%	0%	16µM*
COc1ccc(CC(C(=O)Nc2cc(C)ccc2C)/C(N)=N/O)cc1 (configuration not stated)	6%	-16%	-3%	2%	-4%
COc1ccc(NC(=O)CSc2c3c(nc4ccccc24)CCCC3)c(OC)c1	3%	21µM*	9%	-7%	18µM*
COc1ccc(-c2[nH]c(-c3cccc(OC)c3)nc2SCC(=O)Nc2ccc3c(c2)OCO3)cc1	8%	16µM*	30%	nt	?
CCCCn1c(NCc2ccc(N(C)C)cc2)nc2ccccc21	2%	26µM*	5%	?	26µM*
COc1ccc(CCNc2ncnc3sc(C(=O)N(C)C)c(C)c23)cc1OC	nt	-7%[9.04 µM]	nt	nt	-15%
O=C(COn1nnc2ccc(Cl)cc21)NC1CCS(=O)(=O)C1 (configuration not stated)	-2%	12%	nt	3%	2%
SMILES	TDP1 block	DT40 TDP1 CPT	miR-21 reporter	uPA surface inh	TDP1 cell noCPT
Cc1ccc(OCC(=O)c2ccc(Cl)s2)c([N+](=O)[O-])n1	-6%	3.7µM*	0%	nt	13µM*
COc1ccc(NC(=O)c2sc(NC(=O)C3CC3)nc2C)cc1	nt	-16%	-11%	-24%	11%
O=C(N/N=C/c1ccc(O)c([N+](=O)[O-])c1)C(O)(c1ccccc1)c1ccccc1	nt	?	0%	2%	2.9µM*
Cc1ccc(NCc2nc3ccccc3n2C)cc1C	nt	-1%	-49%	-2%	-12%
COc1ccc(C(=O)Cn2c(Br)nc3c2c(=O)n(C)c(=O)n3C)cc1	4%	13µM*	4%	nt	23µM*
CCOc1ccc(NC(=O)NNC(=O)C(C)Oc2ccccc2OC)cc1 (configuration not stated)	4%	14%	-5%	1%	12%
Oc1c(N=NC(=S)Nc2ccccc2F)c2ccccc2n1Cc1cccc(Cl)c1	9%	6.5µM*	3%	-3%	6.5µM*
CN1/C(=C\C(=O)c2cccc(S(=O)(=O)N3CCCCC3)c2)C(C)(C)c2ccccc21	-2%	?	0%	10%	?
O=C(CN1C(=O)CCSc2ccc(S(=O)(=O)N3CCCC3)cc21)Nc1cccc(Cl)c1	9%	23µM*	15%	nt	?
COc1ccc(CCn2c(=N)c(C(=O)NC3CCCC3)cc3c(=O)n4cccc(C)c4nc32)cc1	2%	1.5µM*	4%	-8%	1.8µM*
COc1ccc(CNC(=O)CCC(=O)c2ccc(C)cc2)cc1OC	5%	-10%	0%	0%	12%
Cc1ccc(S(=O)(=O)CCC(=O)Nc2sccc2C#N)cc1	11%	?	nt	-7%	21µM*
O=C1Nc2ccccc2/C1=N\N1CCOCC1	-3%	-3%	-11%	4%	1%
Cc1ccc(C)c(N2CCN(S(=O)(=O)c3cc(C(=O)Nc4ccc(Oc5ccccc5)cc4)ccc3F)CC2)c1	0%	?	8%	nt	?
O=C(CSc1nc(Nc2ccccc2)nc(N2CCOCC2)n1)N1CCCC1	2%	?	-4%	13%	21µM*
CCCN(C(=O)Nc1cn(CC(C)C)c(=O)c2ccccc12)c1ccc(F)cc1	-1%	7.3µM*	-4%	nt	18µM*
O=C(COC(=O)c1c2c(nc3ccccc13)/C(=C/c1ccco1)CC2)NC1CCCC1	nt	16µM*	-1%	-5%	?
O=c1c(-c2cccs2)nc2cncnc2n1C1CC1	nt	0%	nt	nt	-15%
